{"source": "PubChem BioAssay (NCATS)", "note": "Inconclusive results are not listed. Activity calls are given as the source filed them. Calls come from the whole dose curve; as a rule, active = well fitted curve in either direction with a large enough effect (not every such curve was filed as active); inconclusive = small, poorly fitted or top-dose-only effect, or another doubt; inactive = flat fitted curve, though single readings scatter. % is set by controls: 0 for no effect and ±100 for the full control effect.", "data": [{"test": "Stat Signaling Pathway (AID 446)", "settings": "ME-180 SIE beta-lactamase reporter, IL-6 stimulated, 5 h; at 7.69 µM (top of the series) unless noted", "procedure": "(§1) NCGC Assay Overview: The IL-6/STAT signaling pathway was assayed in ME-180 cervical carcinoma cells by a beta-lactamase reporter gene controlled by a STAT Inducible Element (SIE). This reporter is induced by IL-6 at 40 pM AC50 and inhibited by the pan JAK inhibitor, 2-(1,1-Dimethylethyl)-9-fluoro-3,6-dihydro-7H-benz[h]-imidaz[4,5-f]isoquinolin-7-one, at approximately 10 nM AC50. Plated cells were incubated overnight and on the following day, stimulated with 40 pM IL-6 for 5 hrs. The assay was screened at the AC50 of IL-6 activation to identify both inhibitors and activators of IL-6/STAT signaling.\n(§2) NCGC Assay Protocol Summary: Cells were trypsinized, washed in assay medium (AM, OPTI MEM with 0.5% fetal bovine serum, 0.1 mM nonessential amino acids, 1 mM sodium pyruvate, 10mM HEPES pH 7.3, 100U/ml penicillin, and 100 ug/ml streptomycin) and suspended at 6 x 10e5/ml in AM. Approximately […] cells in 5 uL/well was dispensed into 1536 well plates and the cells were incubated overnight at 37 C. 23 nL of compound were delivered by a pin tool and 1 uL of IL-6 (40 pM final concentration in AM) was added. After centrifugation at 1000 rpm for less than a minute, plates were incubated at 37C for 5 hrs. One uL of detector mix (LiveBLAzerTM, Invitrogen) was added, the plates incubated at room temperature for 2.5 hrs, and fluorescence intensity at 460 and 530 nm emission was measured at 405 nm excitation by an Envision (Perkin Elmer) or Safire II (Tecan). Data were normalized by GeneData to the controls for AC90 stimulation (300 pM IL-6) and to AC90 inhibition (125 nM Jak inhibitor, 40 pM IL-6 in AM).", "values": [{"smiles": "CC(=O)NCCNc1ncnc2ccc(-c3ccccc3C)cc12", "activity, negative = inhibition": "-8.49% (inactive)"}, {"smiles": "CCNc1ncc2nc(-c3cccs3)c(=O)n(CCc3ccccc3)c2n1", "activity, negative = inhibition": "98% [activator] (active)"}, {"smiles": "Cc1noc(C)c1-c1nccc(NCCN2CCOCC2)n1", "activity, negative = inhibition": "2.66% (inactive)"}, {"smiles": "COc1ccc(CNc2ccnc(-c3cccnc3)n2)c(OC)c1", "activity, negative = inhibition": "-2.65% (inactive)"}, {"smiles": "O=C(c1ccncc1)N1CCC[C@@]2(CCN(c3ccncc3)C2)C1", "activity, negative = inhibition": "-3.85% (inactive)"}, {"smiles": "c1ccc2c(N3CCOCC3)nc(-c3ccoc3)nc2c1", "activity, negative = inhibition": "-2.69% (inactive)"}, {"smiles": "COc1ccc(CNc2ccnc(-c3c(C)noc3C)n2)c(OC)c1", "activity, negative = inhibition": "0.0565% (inactive)"}, {"smiles": "Cc1ccccc1-c1nc(N(C)Cc2ccco2)c2ccccc2n1", "activity, negative = inhibition": "-5.08% (inactive)"}, {"smiles": "CN(C)C(=O)c1ccc(-c2nccc(Nc3ccc(F)cc3)n2)cc1", "activity, negative = inhibition": "-4.15% (inactive)"}, {"smiles": "N#Cc1cccc(-c2nc3cnc(N4CCOCC4)nc3n(Cc3ccc(F)cc3)c2=O)c1", "activity, negative = inhibition": "13.2% (inactive)"}, {"smiles": "Cc1cnc(CNc2ccnc(-c3cccnc3)n2)cn1", "activity, negative = inhibition": "13.3% (inactive)"}, {"smiles": "Cn1cccc1C(=O)N1CCC2(CC1)CCN(c1ncccn1)CC2", "activity, negative = inhibition": "-4.72% (inactive)"}, {"smiles": "CS(=O)(=O)Nc1cccc(-c2nccc(Nc3ccc(F)cc3)n2)c1", "activity, negative = inhibition": "-20.3% (inactive)"}, {"smiles": "CN(C)C(=O)c1ccc(-c2nccc(-n3ccnc3)n2)cc1", "activity, negative = inhibition": "8.25% (inactive)"}, {"smiles": "N#Cc1ccc(CN2CCCC3(CCN(C(=O)c4ccco4)CC3)C2)cc1", "activity, negative = inhibition": "4.81% (inactive)"}, {"smiles": "COc1ccccc1-c1nc(NCc2cccs2)c2ccccc2n1", "activity, negative = inhibition": "21.2% (inactive)"}, {"smiles": "COc1cccc(Nc2ncc3nc(-c4ccccc4)c(=O)n(C)c3n2)c1", "activity, negative = inhibition": "4.13% (inactive)"}, {"smiles": "COc1cccc(Cn2c(=O)c(-c3cc(F)cc(F)c3)nc3cncnc32)c1", "activity, negative = inhibition": "-1.76% (inactive)"}, {"smiles": "COc1ncc2nc(-c3ccccc3)c(=O)n(C3CC3)c2n1", "activity, negative = inhibition": "-13.4% (inactive)"}, {"smiles": "CC(=O)N1CCC2(CC1)CN(C(=O)Nc1cccc(C#N)c1)C2", "activity, negative = inhibition": "11.4% (inactive)"}, {"smiles": "COc1ccccc1-c1cc(NCc2cccs2)ncn1", "activity, negative = inhibition": "-5.58% (inactive)"}, {"smiles": "N#CCCn1c(=O)cnc2cnc(N3CCNCC3)nc21", "activity, negative = inhibition": "-12.7% (inactive)"}, {"smiles": "Cc1cnc(CNc2ccnc(-c3cccc(C#N)c3)n2)cn1", "activity, negative = inhibition": "6.8% (inactive)"}, {"smiles": "COc1cccc(Nc2ncc3nc(-c4cc(F)cc(F)c4)c(=O)n(C[C@H]4CCCO4)c3n2)c1", "activity, negative = inhibition": "-10.3% (inactive)"}, {"smiles": "O=c1c(-c2ccccc2)nc2cnc(N3CCOCC3)nc2n1Cc1cccs1", "activity, negative = inhibition": "20.6% (inactive)"}, {"smiles": "O=C(c1cccc(F)c1)N1CCC2(CCCN(c3ccncc3)C2)CC1", "activity, negative = inhibition": "-8.19% (inactive)"}, {"smiles": "CN(Cc1ccco1)c1cc(-c2ccccc2C(F)(F)F)ncn1", "activity, negative = inhibition": "3.49% (inactive)"}, {"smiles": "COc1cccc(Cn2c(=O)cnc3cnc(Nc4ccccc4)nc32)c1", "activity, negative = inhibition": "-29.7% (inactive)"}, {"smiles": "Cn1cccc1C(=O)N1CCC[C@@]2(CCN(C(=O)Nc3cccc(C#N)c3)C2)C1", "activity, negative = inhibition": "-3.81% (inactive)"}, {"smiles": "CC(=O)N1CCC2(CC1)CCN(c1ccc(-c3ccccc3)cc1)CC2", "activity, negative = inhibition": "-16.9% (inactive)"}, {"smiles": "Cn1cccc1C(=O)N1CCC2(CCCN(c3ccccn3)C2)CC1", "activity, negative = inhibition": "-6.89% (inactive)"}, {"smiles": "COc1cccc(-c2ccc3ncnc(N4CCOCC4)c3c2)c1", "activity, negative = inhibition": "8.65% (inactive)"}]}, {"test": "Stat Signaling Pathway (AID 446)", "settings": "ME-180 SIE beta-lactamase reporter, IL-6 stimulated, 5 h; at 17.2 µM (top of the series)", "procedure": "as §1, §2", "values": [{"smiles": "C[C@@]12CC[C@@H]3c4ccc(O)cc4CC[C@H]3[C@H]1CC[C@H]2O", "activity, negative = inhibition": "-28.8% (inactive)"}, {"smiles": "CC[C@H](NC(C)C)[C@H](O)c1ccc(O)c(O)c1", "activity, negative = inhibition": "3.17% (inactive)"}, {"smiles": "CCCCCN(CCCCC)C(=O)[C@H](CCC(=O)O)NC(=O)c1ccc(Cl)c(Cl)c1", "activity, negative = inhibition": "-27.7% (inactive)"}, {"smiles": "O=C(O)CNC(=O)[C@@H](CS)Cc1ccccc1", "activity, negative = inhibition": "14.5% (inactive)"}]}, {"test": "Stat Signaling Pathway (AID 446)", "settings": "ME-180 SIE beta-lactamase reporter, IL-6 stimulated, 5 h; at 38 µM (top of the series)", "procedure": "as §1, §2", "values": [{"smiles": "C[C@@]12CC[C@@H]3c4ccc(O)cc4CC[C@H]3[C@H]1CC[C@H]2O", "activity, negative = inhibition": "-19.1% (inactive)"}, {"smiles": "CC[C@H](NC(C)C)[C@H](O)c1ccc(O)c(O)c1", "activity, negative = inhibition": "-26.1% (inactive)"}, {"smiles": "CCCCCN(CCCCC)C(=O)[C@H](CCC(=O)O)NC(=O)c1ccc(Cl)c(Cl)c1", "activity, negative = inhibition": "-25.5% (inactive)"}, {"smiles": "O=C(O)CNC(=O)[C@@H](CS)Cc1ccccc1", "activity, negative = inhibition": "26.3% (inactive)"}]}]}
